# Assays:
# [1] = biological target: Leukocyte tyrosine kinase receptor (Homo sapiens) (UniProt P29376); conditions: at 1 µM;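 note: each value is the mean inhibition of LTK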
# [2] = biological target: Tyrosine-protein kinase Lyn (Homo sapiens) (UniProt P07948); conditions: at 0.1 µM
# [3] = biological target: Tyrosine-protein kinase Lyn (Homo sapiens) (UniProt P07948); conditions: at 1 µM
# [4] = biological target: Tyrosine-protein kinase Lyn (Homo sapiens) (UniProt P07948); conditions: at 0.1 µM; remark: listed apart in the source
# [5] = biological target: Tyrosine-protein kinase Lyn (Homo sapiens) (UniProt P07948); conditions: at 1 µM; remark: listed apart in the source
# [6] = biological target: T1, Tyrosine-protein kinase Mer (Homo sapiens) (UniProt Q12866); conditions: at 0.1 µM
# T1 sequence (whole entry): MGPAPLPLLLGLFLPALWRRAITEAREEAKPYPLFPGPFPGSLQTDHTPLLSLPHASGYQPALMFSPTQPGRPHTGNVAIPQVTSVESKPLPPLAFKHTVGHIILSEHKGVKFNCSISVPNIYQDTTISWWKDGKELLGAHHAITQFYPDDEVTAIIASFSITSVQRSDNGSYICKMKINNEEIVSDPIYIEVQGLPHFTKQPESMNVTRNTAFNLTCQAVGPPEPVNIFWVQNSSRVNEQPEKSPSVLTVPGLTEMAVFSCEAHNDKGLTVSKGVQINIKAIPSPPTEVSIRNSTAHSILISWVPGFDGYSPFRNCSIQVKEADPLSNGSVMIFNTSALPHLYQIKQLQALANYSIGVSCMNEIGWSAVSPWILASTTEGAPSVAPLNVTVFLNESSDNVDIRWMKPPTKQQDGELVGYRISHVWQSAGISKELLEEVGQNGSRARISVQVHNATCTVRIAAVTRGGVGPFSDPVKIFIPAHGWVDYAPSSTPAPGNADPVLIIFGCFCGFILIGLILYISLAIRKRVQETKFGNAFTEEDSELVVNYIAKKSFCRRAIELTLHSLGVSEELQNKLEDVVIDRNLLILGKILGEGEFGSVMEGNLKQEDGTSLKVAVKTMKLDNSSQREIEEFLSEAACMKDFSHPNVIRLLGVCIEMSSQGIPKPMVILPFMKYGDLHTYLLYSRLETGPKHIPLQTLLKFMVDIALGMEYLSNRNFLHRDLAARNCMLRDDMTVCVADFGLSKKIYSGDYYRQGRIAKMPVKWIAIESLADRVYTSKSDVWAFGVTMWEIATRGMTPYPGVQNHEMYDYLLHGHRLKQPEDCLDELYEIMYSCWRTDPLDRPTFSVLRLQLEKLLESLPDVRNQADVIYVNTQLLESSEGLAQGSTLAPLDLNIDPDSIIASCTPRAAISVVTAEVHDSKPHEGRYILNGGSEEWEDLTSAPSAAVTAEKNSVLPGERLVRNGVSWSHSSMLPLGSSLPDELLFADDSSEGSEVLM
# [7] = biological target: T1, Tyrosine-protein kinase Mer (Homo sapiens); conditions: at 1 µM
# [8] = biological target: Hepatocyte growth factor receptor (Homo sapiens) (UniProt P08581); conditions: at 0.1 µM
# Hepatocyte growth factor receptor (Homo sapiens), sequence (P08581 whole entry): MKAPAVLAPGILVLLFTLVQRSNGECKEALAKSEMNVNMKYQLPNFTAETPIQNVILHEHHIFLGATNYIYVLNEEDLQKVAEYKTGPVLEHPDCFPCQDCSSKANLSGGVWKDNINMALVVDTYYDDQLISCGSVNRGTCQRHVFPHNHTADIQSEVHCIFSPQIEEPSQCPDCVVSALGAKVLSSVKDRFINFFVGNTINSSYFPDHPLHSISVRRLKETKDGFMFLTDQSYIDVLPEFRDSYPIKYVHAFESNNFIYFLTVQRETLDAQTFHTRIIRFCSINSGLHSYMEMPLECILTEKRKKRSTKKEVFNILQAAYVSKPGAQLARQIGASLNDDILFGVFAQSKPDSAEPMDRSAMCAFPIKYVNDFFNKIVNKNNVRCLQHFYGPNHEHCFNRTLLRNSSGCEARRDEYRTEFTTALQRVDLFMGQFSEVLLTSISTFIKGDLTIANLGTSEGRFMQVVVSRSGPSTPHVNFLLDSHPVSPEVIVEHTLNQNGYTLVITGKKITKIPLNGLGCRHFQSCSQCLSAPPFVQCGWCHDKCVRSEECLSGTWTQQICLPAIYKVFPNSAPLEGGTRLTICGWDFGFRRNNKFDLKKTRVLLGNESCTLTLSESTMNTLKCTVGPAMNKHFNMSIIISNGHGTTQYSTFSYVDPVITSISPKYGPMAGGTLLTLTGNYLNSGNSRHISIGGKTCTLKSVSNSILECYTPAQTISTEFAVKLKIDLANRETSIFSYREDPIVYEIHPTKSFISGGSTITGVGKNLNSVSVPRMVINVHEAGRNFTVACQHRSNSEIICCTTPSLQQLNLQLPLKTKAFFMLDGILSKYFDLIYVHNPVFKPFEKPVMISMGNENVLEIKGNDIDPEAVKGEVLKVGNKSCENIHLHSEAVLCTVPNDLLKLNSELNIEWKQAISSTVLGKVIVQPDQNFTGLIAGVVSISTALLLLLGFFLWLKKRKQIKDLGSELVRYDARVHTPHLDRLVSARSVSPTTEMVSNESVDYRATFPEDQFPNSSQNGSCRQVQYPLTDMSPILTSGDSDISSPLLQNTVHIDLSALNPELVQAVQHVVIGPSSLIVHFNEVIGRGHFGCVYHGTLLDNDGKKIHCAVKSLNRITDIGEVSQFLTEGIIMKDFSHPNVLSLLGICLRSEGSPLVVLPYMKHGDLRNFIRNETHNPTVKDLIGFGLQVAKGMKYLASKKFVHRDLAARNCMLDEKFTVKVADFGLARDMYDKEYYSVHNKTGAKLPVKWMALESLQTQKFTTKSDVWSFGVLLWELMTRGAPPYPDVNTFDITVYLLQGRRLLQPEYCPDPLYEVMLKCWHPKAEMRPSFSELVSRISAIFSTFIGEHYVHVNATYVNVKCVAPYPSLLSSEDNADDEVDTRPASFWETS
# [9] = biological target: Hepatocyte growth factor receptor (Homo sapiens) (UniProt P08581); conditions: at 1 µM
# [10] = biological target: T2, Muscle, skeletal receptor tyrosine-protein kinase (Homo sapiens) (UniProt O15146); conditions: at 0.1 µM
# T2 sequence (whole entry): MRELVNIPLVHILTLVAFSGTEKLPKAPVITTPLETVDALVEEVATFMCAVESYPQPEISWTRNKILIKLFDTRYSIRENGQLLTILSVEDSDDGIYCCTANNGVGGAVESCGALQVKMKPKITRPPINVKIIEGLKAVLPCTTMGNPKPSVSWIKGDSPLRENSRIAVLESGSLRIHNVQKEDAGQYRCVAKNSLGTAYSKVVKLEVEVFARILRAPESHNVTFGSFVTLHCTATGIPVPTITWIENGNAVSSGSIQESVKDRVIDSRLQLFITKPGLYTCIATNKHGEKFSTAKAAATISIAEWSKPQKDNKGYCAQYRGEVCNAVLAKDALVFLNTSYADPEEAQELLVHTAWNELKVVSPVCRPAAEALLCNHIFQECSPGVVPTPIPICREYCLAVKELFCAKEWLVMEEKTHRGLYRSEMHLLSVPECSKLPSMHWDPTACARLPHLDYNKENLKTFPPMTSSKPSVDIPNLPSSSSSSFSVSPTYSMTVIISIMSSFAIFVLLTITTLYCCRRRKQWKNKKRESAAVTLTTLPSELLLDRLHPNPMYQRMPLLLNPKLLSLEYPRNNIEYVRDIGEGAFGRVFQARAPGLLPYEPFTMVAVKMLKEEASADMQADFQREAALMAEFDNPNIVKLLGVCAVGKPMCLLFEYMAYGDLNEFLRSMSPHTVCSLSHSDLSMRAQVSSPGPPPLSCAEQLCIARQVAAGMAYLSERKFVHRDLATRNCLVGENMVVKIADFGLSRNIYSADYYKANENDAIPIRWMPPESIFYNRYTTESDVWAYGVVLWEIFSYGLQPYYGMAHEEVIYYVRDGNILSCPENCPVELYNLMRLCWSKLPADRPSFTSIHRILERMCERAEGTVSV
# [11] = biological target: T2, Muscle, skeletal receptor tyrosine-protein kinase (Homo sapiens); conditions: at 1 µM
# [12] = biological target: Platelet-derived growth factor receptor alpha (Homo sapiens) (UniProt P16234); conditions: at 0.1 µM
# Platelet-derived growth factor receptor alpha (Homo sapiens), sequence (P16234 whole entry): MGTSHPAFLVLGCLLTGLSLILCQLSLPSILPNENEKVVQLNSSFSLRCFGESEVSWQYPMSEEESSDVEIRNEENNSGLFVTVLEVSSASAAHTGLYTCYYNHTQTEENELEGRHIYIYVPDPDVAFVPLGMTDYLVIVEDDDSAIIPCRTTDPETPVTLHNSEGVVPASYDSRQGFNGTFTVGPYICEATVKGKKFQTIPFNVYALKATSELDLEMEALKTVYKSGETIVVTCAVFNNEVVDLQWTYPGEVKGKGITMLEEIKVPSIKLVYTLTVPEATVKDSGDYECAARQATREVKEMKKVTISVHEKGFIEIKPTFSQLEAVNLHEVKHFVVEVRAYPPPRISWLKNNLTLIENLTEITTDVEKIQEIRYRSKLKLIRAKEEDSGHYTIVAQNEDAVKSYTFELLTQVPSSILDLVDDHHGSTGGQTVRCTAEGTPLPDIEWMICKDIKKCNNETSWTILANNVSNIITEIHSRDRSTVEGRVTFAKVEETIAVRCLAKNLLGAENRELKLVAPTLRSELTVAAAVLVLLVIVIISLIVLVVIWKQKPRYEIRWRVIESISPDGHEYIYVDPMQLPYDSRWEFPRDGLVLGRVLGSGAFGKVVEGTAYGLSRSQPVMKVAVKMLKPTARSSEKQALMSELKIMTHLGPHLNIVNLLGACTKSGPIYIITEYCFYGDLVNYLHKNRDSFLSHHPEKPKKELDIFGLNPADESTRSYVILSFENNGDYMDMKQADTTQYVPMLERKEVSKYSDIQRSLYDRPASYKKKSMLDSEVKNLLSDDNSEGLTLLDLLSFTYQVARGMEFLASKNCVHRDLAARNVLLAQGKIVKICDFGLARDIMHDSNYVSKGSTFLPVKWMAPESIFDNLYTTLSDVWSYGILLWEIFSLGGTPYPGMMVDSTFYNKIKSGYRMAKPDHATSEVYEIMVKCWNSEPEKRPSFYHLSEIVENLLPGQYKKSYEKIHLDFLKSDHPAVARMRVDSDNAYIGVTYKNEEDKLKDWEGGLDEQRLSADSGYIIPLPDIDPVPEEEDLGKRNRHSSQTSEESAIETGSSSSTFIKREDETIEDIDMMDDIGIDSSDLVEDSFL
# [13] = biological target: Platelet-derived growth factor receptor alpha (Homo sapiens) (UniProt P16234); conditions: at 1 µM
# [14] = test system: Platelet-derived growth factor receptor alpha (Homo sapiens), P16234 [D842V]; conditions: at 0.1 µM
# [15] = test system: Platelet-derived growth factor receptor alpha (Homo sapiens), P16234 [D842V]; conditions: at 1 µM
# [16] = test system: Platelet-derived growth factor receptor alpha (Homo sapiens), P16234 [T674I]; conditions: at 0.1 µM
# Platelet-derived growth factor receptor alpha (Homo sapiens), P16234 [T674I], sequence (P16234 whole entry T674I): as the sequence (P16234 whole entry) above, with T674I counted along it
# [17] = test system: Platelet-derived growth factor receptor alpha (Homo sapiens), P16234 [T674I]; conditions: at 1 µM
# [18] = test system: Platelet-derived growth factor receptor alpha (Homo sapiens), P16234 [V561D]; conditions: at 0.1 µM
# [19] = test system: Platelet-derived growth factor receptor alpha (Homo sapiens), P16234 [V561D]; conditions: at 1 µM
# [20] = biological target: Platelet-derived growth factor receptor beta (Homo sapiens) (UniProt P09619); conditions: at 0.1 µM;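 note: reported value is the mean percent inhibition of the kinase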
# Leukocyte tyrosine kinase receptor (Homo sapiens), sequence (P29376 whole entry): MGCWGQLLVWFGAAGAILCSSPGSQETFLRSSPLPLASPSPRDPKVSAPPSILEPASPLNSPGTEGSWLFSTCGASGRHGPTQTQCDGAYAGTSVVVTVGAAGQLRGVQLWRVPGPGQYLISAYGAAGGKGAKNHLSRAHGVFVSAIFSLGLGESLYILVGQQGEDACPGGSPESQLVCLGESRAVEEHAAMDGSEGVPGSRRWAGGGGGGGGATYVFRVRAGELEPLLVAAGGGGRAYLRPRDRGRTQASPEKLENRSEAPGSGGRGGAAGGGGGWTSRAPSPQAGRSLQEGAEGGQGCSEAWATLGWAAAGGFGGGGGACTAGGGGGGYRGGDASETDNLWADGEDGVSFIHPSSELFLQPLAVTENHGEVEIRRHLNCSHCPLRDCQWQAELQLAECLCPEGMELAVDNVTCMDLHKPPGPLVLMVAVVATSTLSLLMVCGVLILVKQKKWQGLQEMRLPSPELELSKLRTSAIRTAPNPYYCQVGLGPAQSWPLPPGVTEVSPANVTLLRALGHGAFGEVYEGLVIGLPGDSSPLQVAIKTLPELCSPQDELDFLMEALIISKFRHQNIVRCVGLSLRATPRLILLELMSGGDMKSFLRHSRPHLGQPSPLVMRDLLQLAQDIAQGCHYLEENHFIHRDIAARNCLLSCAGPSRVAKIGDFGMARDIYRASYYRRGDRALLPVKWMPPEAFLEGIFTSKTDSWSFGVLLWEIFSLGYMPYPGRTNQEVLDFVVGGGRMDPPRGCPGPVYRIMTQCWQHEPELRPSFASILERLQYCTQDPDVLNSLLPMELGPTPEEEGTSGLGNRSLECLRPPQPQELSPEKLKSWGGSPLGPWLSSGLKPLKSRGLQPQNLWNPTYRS
# Tyrosine-protein kinase Lyn (Homo sapiens), sequence (P07948 2-512 limits assumed): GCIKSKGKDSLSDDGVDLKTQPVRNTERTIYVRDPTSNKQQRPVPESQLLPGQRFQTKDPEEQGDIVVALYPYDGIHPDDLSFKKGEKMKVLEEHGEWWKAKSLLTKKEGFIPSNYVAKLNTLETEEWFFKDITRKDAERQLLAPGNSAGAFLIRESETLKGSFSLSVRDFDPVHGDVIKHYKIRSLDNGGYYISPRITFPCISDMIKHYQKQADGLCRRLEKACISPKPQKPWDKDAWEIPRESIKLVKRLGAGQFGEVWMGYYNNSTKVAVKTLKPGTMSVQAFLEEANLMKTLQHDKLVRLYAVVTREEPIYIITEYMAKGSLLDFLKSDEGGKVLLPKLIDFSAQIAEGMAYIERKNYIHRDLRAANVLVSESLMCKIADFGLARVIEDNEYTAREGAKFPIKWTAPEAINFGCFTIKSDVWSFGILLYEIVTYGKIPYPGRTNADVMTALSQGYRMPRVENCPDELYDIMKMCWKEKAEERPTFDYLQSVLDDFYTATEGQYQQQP
Structure (SMILES),inhibition [1],inhibition [2],inhibition [3],inhibition [4],inhibition [5],inhibition [6],inhibition [7],inhibition [8],inhibition [9],inhibition [10],inhibition [11],inhibition [12],inhibition [13],inhibition [14],inhibition [15],inhibition [16],inhibition [17],inhibition [18],inhibition [19],inhibition [20]
Fc1cccc(COc2ccc(Nc3ncnc4sc(-c5ccco5)cc34)cc2Cl)c1,4.08%,3.59%,4.38%,2.97%,2.48%,0.45%,3.51%,3.09%,4.96%,4.4%,3.44%,13.5%,19.9%,3%,2.87%,6.38%,15.5%,6.49%,4.1%,7.85%
Cc1cccc2c1NC(=O)/C2=N\Nc1ccc(S(N)(=O)=O)cc1,2%,3.38%,5.9%,1.15%,2.52%,1.25%,2.98%,4.07%,-0.51%,2.77%,5.17%,7.81%,17.4%,0.21%,8.1%,3.33%,7.27%,13.4%,41.3%,2.52%
NS(=O)(=O)c1ccc(Nc2ncc(-c3ccccc3)o2)cc1,6.46%,5.4%,12.4%,2.72%,9.48%,2.4%,5.27%,1.7%,-0.71%,3.44%,12.4%,7.81%,34.8%,1.5%,10.2%,14.4%,65.1%,25.7%,50.5%,12%
Nc1nc(-c2cccc(Cl)c2)c(-c2ccc3ncccc3n2)s1,6.22%,7.27%,16.1%,5.14%,13.2%,2.09%,7.21%,6.65%,7.33%,2.01%,2.14%,8.04%,28.3%,8.3%,40.8%,5.77%,9.67%,9.61%,26.7%,5.64%
COc1cc2ncn(-c3cc(OCc4ccccc4C(F)(F)F)c(C(=O)N(C)C)s3)c2cc1OC,1.07%,0.76%,10.9%,0.93%,8.58%,1.59%,2.36%,1.4%,-4.49%,-0.19%,2.19%,11%,39.9%,4.06%,23.9%,2.17%,1.13%,5.15%,26.5%,6.2%
COc1ccc2[nH]c3c4[nH]c5ccc(OC)cc5c4c4c(c3c2c1)C(=O)NC4=O,78.3%,10.8%,35.3%,7.67%,31.5%,10.7%,50.1%,10.5%,19.8%,4.97%,11.8%,81.1%,83.5%,94.8%,96.3%,65.7%,94.3%,93.8%,96.8%,78.2%
[O-][S+]1CCN(Cc2ccc(-c3ccc4ncnc(Nc5ccc(OCc6cccc(F)c6)c(Cl)c5)c4c3)o2)CC1,7.31%,6.15%,8.63%,5.42%,7.66%,2.54%,31%,11.9%,10.6%,3.52%,2.81%,7.43%,13.2%,4.45%,6.91%,4%,6.97%,3.95%,8.29%,4.69%
CN1CCC(n2cnc(-c3ccc(F)cc3)c2-c2ccnc(Nc3ccccc3)n2)CC1,1.97%,4.88%,23.3%,2.82%,13.9%,0.46%,6.83%,-0.26%,9.59%,1.28%,2.15%,8.81%,22.1%,4.56%,18.6%,5.9%,5.98%,5.65%,15.5%,7.67%
CNC(=O)c1cc(-c2ccc(F)cc2)cc(-c2ccc(S(=O)(=O)N3CCCC3)cc2)c1N,3.29%,2.72%,2.56%,1.59%,1.39%,0.74%,2.3%,3.93%,5.04%,2.8%,0.83%,3.69%,7.98%,2.05%,1.76%,2.94%,2.93%,3.32%,2.29%,3.45%
COc1ccc2c(-c3ccnc(Nc4cccc(OC(F)(F)F)c4)n3)cnn2n1,4.46%,7.95%,9.21%,3.18%,7.1%,1.44%,2.89%,4.94%,15.7%,5.85%,11.5%,9.71%,30.5%,-0.9%,13.4%,7.01%,9.76%,5.14%,19.4%,4.02%
CS(=O)(=O)CCNCc1ccc(-c2ccc3ncnc(Nc4ccc(OCc5ccccc5)c(C(F)(F)F)c4)c3c2)o1,3.64%,4.35%,10.4%,2.65%,2.28%,-0.65%,1.81%,0.49%,5.8%,1.44%,-0.25%,6.22%,7.17%,2.98%,2.15%,3.58%,5.04%,3.38%,1.15%,1.55%
CCn1cc(-c2ccnc3[nH]ccc23)c(-c2cccc(NC(=O)Nc3ccc(OCc4ccccc4)cc3)c2)n1,-0.91%,5.25%,19.4%,2.62%,13.6%,0.66%,8.39%,9.54%,46.4%,-1.52%,-5.2%,1.29%,7.03%,1.41%,2.72%,0.5%,1.13%,-0.44%,1.14%,2.04%
CNC(=O)c1cccc(C#Cc2cncnc2Nc2ccc(OCc3cccc(F)c3)c(Cl)c2)c1,0.16%,3.69%,5.89%,2.02%,2.83%,1.54%,2.26%,3.13%,5.11%,-0.28%,-1.15%,5.17%,17.4%,-0.74%,2.9%,1.03%,2.59%,0.66%,4.6%,4.41%
COc1cccc(-c2c[nH]c3c(N/N=C/c4ccncc4)ncnc23)c1,2.09%,40.1%,83.3%,33.8%,81.8%,2.09%,15.7%,4.89%,27.3%,13.4%,48.8%,64%,82.8%,72.2%,94.4%,21.8%,82.2%,59.7%,93%,55%

# Source: ChEMBL document CHEMBL1961873, “Compounds: GSK PKIS; Assays: Nanosyn kinase panel” (2012)
